# Shown is part of a subset that was picked to be rich in hits.
# RBX1-CUL1 inh – inhibitors of human ROC1-CUL1 ubiquitin ligase activity | P62877+Q13616 | inhibition, % at 10 µM | in vitro K48 di-Ub FRET, acceptor:donor ratio, 45 min | 140,000 compounds, 0.6% hits; in the data active means inhibition above about 25%
# Target sequence (P62877 whole entry, looked up): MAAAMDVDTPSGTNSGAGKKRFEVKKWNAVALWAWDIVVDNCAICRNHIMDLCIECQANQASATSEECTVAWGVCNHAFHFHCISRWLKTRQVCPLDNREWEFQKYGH
# Target sequence (Q13616 whole entry, looked up): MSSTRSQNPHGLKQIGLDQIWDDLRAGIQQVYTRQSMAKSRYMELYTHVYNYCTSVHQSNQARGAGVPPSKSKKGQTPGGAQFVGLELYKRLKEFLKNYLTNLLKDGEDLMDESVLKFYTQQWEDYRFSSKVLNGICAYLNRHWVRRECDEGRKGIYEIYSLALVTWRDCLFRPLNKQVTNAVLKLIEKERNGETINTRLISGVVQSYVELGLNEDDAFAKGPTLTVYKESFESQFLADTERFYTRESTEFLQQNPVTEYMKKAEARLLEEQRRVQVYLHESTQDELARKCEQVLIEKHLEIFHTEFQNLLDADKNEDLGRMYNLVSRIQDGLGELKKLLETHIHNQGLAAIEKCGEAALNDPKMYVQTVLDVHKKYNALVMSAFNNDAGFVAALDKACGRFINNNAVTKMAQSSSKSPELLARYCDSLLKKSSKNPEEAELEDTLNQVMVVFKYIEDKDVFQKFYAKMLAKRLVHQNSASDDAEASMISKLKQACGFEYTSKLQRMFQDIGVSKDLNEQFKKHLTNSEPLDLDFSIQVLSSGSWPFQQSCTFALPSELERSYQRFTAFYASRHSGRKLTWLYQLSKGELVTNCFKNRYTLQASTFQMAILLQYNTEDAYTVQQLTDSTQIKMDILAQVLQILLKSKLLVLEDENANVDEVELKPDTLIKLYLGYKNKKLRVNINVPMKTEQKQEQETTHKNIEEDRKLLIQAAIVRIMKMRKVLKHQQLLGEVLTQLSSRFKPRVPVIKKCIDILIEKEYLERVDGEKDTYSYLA
# * marks the source's active call; other numbers are inactive results.
SMILES,RBX1-CUL1 inh
O=C(Nc1sc2c(c1C(=O)Nc1cccc3ccccc13)CCCCC2)c1ccccc1Br,6
CCOC(=O)c1cnc(SC)nc1Nc1cc(C)nn1C,2
Cc1ccc(NC(=O)CN2C(=O)S/C(=C\c3ccc(N4CCCC4)c(F)c3)C2=O)c(C)c1,-6
O=C1CSC2=NC3=C(CCC/C3=C\c3ccc(Br)cc3)C(c3ccc(Br)cc3)N12 (stereo not given),11
O=c1[nH]c(-c2cccc(Cl)c2Cl)nc2sc3c(c12)CCCCCC3,-12
O=C1NN(c2ccc(Cl)c(Cl)c2)C(=O)/C1=C/c1cc(Br)ccc1O,73*
CC(=O)C(C(C)=O)C1=C(Br)C(=O)C(=O)c2c(C(=O)c3ccccc3)coc21,12
C=CCN1C(=O)S/C(=C\c2ccc(-c3ccc(Br)cc3)o2)C1=O,-7
Cc1ccc(C(=O)NC(C)(C)C)cc1NS(C)(=O)=O,-9
CC1=NN(c2cccc(S(=O)(=O)O)c2)C(=O)C1,7
Cc1ccc(-n2c(SCC(=O)N/N=C/c3cccc(O)c3)nnc2-c2ccccc2)cc1,-7
N#CC1C(=N)S/C(=C/c2ccco2)C1=N (stereo not given),24
CC(Oc1ccc(F)cc1)C(=O)NC1CC1 (stereo not given),7
COc1cc(/C=N/NC(=O)CNC(=O)COc2ccc3c(c2)CCCC3)cc(Br)c1O,7
CCCCNc1nc(CCC)nc2ccccc12,9
COc1ccccc1C1C2=C(N=c3s/c(=C/c4cccc(OCC(=O)O)c4)c(=O)n31)c1ccccc1CC2 (stereo not given),30*
CC(=O)N1CCN(c2ccc(NC(=O)c3cccc4ccccc34)cc2Cl)CC1,-4
CC(=O)NCC(=O)N1CCC2(CCCN(CC3CCCCC3)C2=O)C1 (stereo not given),1
Cc1ccc(C(=O)/C=C/c2ccco2)c(O)c1,34*
Cc1cnc(SCCN2CCOCC2)nc1C1CCCN(C(=O)CCC2CCCCC2)C1 (stereo not given),2
Cc1ncc(CNCc2cccnc2Oc2ccc(F)c(F)c2)cn1,5
Nc1ccc2ccc3cccnc3c2n1,-8
C#CCOc1cc(Br)c(/C=C2/C(=O)N(c3cccc(C(=O)O)c3)N=C2c2ccccc2)cc1OC,90*
CCc1ccccc1N=C1S/C(=C\c2cc(Br)ccc2OCC(=O)O)C(=O)N1c1ccccc1CC,0
CCN(CC)C(=O)c1c(NC(=O)c2ccco2)sc2c1CCC(C(C)(C)C)C2 (stereo not given),14
SMILES,RBX1-CUL1 inh
CCOc1ccc(-c2cc(C(=O)N/N=C\c3cc(C(C)(C)C)c(O)c(C(C)(C)C)c3)[nH]n2)cc1,11
O=S(Cc1ccccc1Cl)c1nc(Cl)ns1 (stereo not given),30*
C/C(=N\Nc1nc(-c2ccccc2)cs1)c1cccc(O)c1,2
COC(=O)c1c(C(=O)OC)c(C(=O)OC)n(-c2ccc(OC)cc2)c1C(=O)OC,13
Cc1cc(/C=C2\C(=O)NC(=S)N(c3ccc(Cl)cc3)C2=O)c(C)n1-c1sc2c(c1C(=O)Nc1ccccc1)CCCC2,41*
CN(C(=S)NC(=O)c1ccccc1Br)c1ccccc1,-2
CC(=O)N(C)C1=C(N2CCCC2)C(=O)c2ccccc2C1=O,-6
Cc1cc(/C=C2/SC(=O)N(CC(=O)Nc3ccccc3F)C2=O)c(C)n1C,5
CCCCOc1ccc(C(=O)C2C(=O)C(=O)N(c3nnc(C)s3)C2c2ccc(F)cc2)cc1 (stereo not given),1
CC1CCN(CCOc2ccc(Cl)c3ccccc23)CC1,4
Cc1cc2c3c(c1)C1C=CCC1C(c1ccc(Br)cc1)N3CC1CC=CC21 (stereo not given),-5
COc1cc(Cl)cc(C=C2C(=O)N(C)C(=O)N(C)C2=O)c1O,-10
O=C(Oc1ccc(S(=O)(=O)O)cc1C(=O)O)c1ccc(=O)oc1,5
C#CCOc1ccc(/C=C/c2[nH]c(=O)[nH]c(=O)c2[N+](=O)[O-])cc1OC,3
CCOc1c(Br)cc(/C=C2/C(=O)N(c3cccc(C(=O)O)c3)N=C2C)cc1OC,91*
Cc1ccc(NC(=O)c2ccc3c(c2)C(=O)N(CC(C)C)C3=O)c(C(=O)O)c1,12
O=C1NN(c2ccc(Cl)cc2)C(=O)/C1=C/c1ccc(Br)cc1,53*
O=C1NN(c2ccc(I)cc2)C(=O)/C1=C\c1ccc(-c2cccc(C(=O)O)c2)o1,33*
CCOC(=O)c1ccc(NC(=O)C(C)NS(=O)(=O)c2ccc(Br)cc2)cc1 (stereo not given),0
O=c1[nH]c(/C=C/c2ccc([N+](=O)[O-])cc2)nc2cc3ccccc3cc12,-4
Oc1c(Cl)c(Cl)c2c(c1Cl)CC(Nc1ccc3ncccc3c1)O2 (stereo not given),81*
O=C1CN(C(=O)c2ccccc2)C(c2ccccc2Cl)c2cc(Br)ccc2N1 (stereo not given),3
Cc1c(C(=O)Nc2cccc(F)c2)sc2nc(-c3cc4ccccc4oc3=O)[nH]c(=O)c12,5
COc1ccc2c(c1)C(=O)Cc1ccccc1O2,67*
C1=CC2c3c(ccc4ccccc34)NC(c3cccc4ccccc34)C2C1 (stereo not given),-6
SMILES,RBX1-CUL1 inh
O=[N+]([O-])c1ccc(C=Nc2ccc3oc(-c4ccccc4Cl)nc3c2)o1,-3
CN(C)S1=NC(C(Cl)(Cl)Cl)=NC(c2ccccc2)=N1 (stereo not given),-3
C=CCN1CCN(C(=O)c2cc(Br)c(CCC)s2)CC1,-2
CC(C)C(NC(=O)c1cccc(NS(C)(=O)=O)c1)C(C)C,6
CCS(=O)(=O)Nc1ccccc1O,0
COc1cc(OC)c(OC)cc1/C=C1\C(=O)NC(=S)N(c2ccc(F)cc2)C1=O,6
Cc1ccc(NC(=O)CN2C(=O)S/C(=C\c3ccccn3)C2=O)cc1C,0
O=C(NCCC1=CCCCC1)c1ccco1,4
Cc1ccc(-n2nnnc2SCC(=O)n2c3ccccc3c3ccccc32)cc1,-1
CCOC(=O)c1cccc(-c2ccc(C(c3c(C)[nH][nH]c3=O)c3c(C)[nH][nH]c3=O)o2)c1,39*
COc1ccc(OC2CCN(C(C)=O)CC2)c(C(=O)NCc2ccco2)c1,-3
CC(C)C(C(=O)O)n1c(O)c(C=C2C=Nc3ccccc32)sc1=S (stereo not given),25*
CC1=Nc2nc(SCc3ccccc3)nn2C(c2cccc(Br)c2)C1C(=O)Nc1cccnc1 (stereo not given),-10
COc1cc(/C=C2\SC(=O)N(Cc3ccc(F)cc3)C2=O)ccc1OCc1ccc(C(=O)O)cc1,17
O=C1NC(=S)N(c2ccccc2)C(=O)/C1=C/c1cc([N+](=O)[O-])c(O)cc1O,94*
CCOC(=O)C1=C(C)N=c2s/c(=C\c3cc4c(cc3Br)OCO4)c(=O)n2C1c1ccc(Cl)cc1 (stereo not given),-3
CCOC(=O)C1=C(C)N=c2s/c(=C/c3cc(Br)c(O)cc3O)c(=O)n2C1c1ccc(OCC)cc1 (stereo not given),66*
Cc1ccc(C(=O)NC2(C(=O)NC3CCCC3)CCCCC2)cc1,-1
N#CC1=c2s/c(=C\c3ccc(-c4ccccc4)o3)c(=O)n2C(=N)C(C#N)C1c1ccc(-c2ccccc2)o1 (stereo not given),56*
Cc1cc(/C=C2\C(=O)NC(=S)N(c3cccc(Cl)c3)C2=O)c(C)n1-c1sc2c(c1C(=O)Nc1ccccc1)CCCC2,8
CC1(C)CC(=O)C2C(=Nc3ccccc3NC2c2c[nH]c3ccccc23)C1 (stereo not given),3
NC(=O)c1ccc(-c2ccc(/C=C3/C(=O)NN(c4ccc(F)cc4)C3=O)o2)cc1,5
CCCc1ccc(OCc2ccc(C(=O)NNC(=O)Nc3cccc4ccccc34)o2)cc1,-6
Cn1c2ccccc2c2cc(/C=C/c3nc4ccccc4s3)ccc21,0
Cn1cccc1/C=C1/C(=O)ON=C1c1ccccc1,2
CC(C(=O)O)N1C(=O)/C(=C\c2ccco2)SC1=S (stereo not given),53*
CCOC(=O)c1c(C)n(-c2ccccc2)c(C)nc1=S,11
O=C(O)c1cc2cc(C(=O)O)sc2s1,6
CCOc1cc(/C=C2\SC(=O)N(c3ccc(Cl)cc3)C2=O)cc(Cl)c1O,8
